# Experimental data reported in the supplement of paper PMC11624193, “Coupling cellular drug-target engagement to downstream pharmacology with CeTEAM” (Nature Communications, 2024).
# Counter-ions that a name gives are not always drawn.
# Molecular target: PARP1 L713F-nLuc biosensor (HCT116) (UniProt P09874)
# Assay: PARP1 L713F-nLuc/akaLuc ratio relative to DMSO control (biosensor stabilization) (fold change); higher = more PARP1 biosensor stabilization (target engagement / stabilizer), active = hit call of the paper
# Details: stock concentration (mM; final µM = stock mM x 1): 10; 24 h;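 active = log2 fold change beyond 2 SD from the library mean after excluding viability outliers; inactive = within 2 SD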
# Sequence of PARP1 L713F-nLuc biosensor (HCT116) (P09874 whole entry L713F, looked up): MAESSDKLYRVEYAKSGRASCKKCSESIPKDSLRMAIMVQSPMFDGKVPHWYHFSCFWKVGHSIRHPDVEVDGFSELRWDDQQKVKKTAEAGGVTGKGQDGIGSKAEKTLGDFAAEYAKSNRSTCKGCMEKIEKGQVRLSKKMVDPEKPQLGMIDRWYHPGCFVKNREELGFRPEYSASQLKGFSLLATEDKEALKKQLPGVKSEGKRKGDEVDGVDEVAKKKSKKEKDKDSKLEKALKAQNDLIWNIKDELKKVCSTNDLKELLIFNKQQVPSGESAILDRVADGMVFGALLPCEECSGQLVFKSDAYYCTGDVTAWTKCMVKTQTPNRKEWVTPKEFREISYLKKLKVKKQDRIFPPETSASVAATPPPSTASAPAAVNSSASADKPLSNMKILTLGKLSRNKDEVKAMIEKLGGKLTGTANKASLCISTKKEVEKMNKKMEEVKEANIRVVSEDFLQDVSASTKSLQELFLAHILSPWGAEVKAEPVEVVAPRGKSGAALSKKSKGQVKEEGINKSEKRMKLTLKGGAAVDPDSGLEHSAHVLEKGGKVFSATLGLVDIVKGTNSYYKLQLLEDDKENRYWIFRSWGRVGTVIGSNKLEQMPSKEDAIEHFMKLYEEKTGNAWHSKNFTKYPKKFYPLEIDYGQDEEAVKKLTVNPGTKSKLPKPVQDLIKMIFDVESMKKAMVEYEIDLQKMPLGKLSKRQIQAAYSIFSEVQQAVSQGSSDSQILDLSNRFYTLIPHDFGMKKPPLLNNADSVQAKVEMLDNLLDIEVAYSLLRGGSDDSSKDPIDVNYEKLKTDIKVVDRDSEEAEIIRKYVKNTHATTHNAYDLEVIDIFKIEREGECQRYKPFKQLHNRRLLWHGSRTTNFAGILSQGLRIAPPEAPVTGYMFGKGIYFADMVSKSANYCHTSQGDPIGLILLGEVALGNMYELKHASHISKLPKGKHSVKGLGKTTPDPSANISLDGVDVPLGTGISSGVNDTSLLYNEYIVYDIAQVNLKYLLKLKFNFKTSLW
row,Compound,PARP1 L713F-nLuc/akaLuc ratio
1,CN(C)C(=O)c1ccc(S(=O)(=O)c2ccc(NC(=O)[C@@](C)(O)C(F)(F)F)c(Cl)c2)cc1,1.12 (inactive)
2,N=C(N)NC(=N)NCCc1ccccc1 [Phenformin (hydrochloride)],0.696 (inactive)
3,CCN(CC)Cc1cc(Nc2ccnc3cc(Cl)ccc23)ccc1O [Amodiaquine (dihydrochloride)],1.11 (inactive)
4,OC1CCC(Nc2ncc3nc(Nc4c(F)cc(F)cc4F)n([C@H]4CCOC4)c3n2)CC1 (some centres not stated) [Tanzisertib(CC-930)],1.11 (inactive)
5,C[C@H](Nc1cc(-c2cnn(C)c2)cc(Nc2cnccn2)n1)c1ccc(F)cc1 [Ilginatinib (maleate)],0.614 (inactive)
6,CCCCCC1CC1CC1CC1CCCCCCCC(=O)O (configuration not stated),1.14 (inactive)
7,N#Cc1ccc2ncnc(NCCc3ccccc3)c2c1 [Senexin A],1.24 (inactive)
